Assays:
[1] = biological target: Ephrin type-A receptor 5 (Homo sapiens) (UniProt P54756); conditions: at 1 µM
[2] = biological target: Ephrin type-A receptor 5 (Homo sapiens) (UniProt P54756); conditions: at 10 µM
[3] = biological target: Ephrin type-A receptor 7 (Homo sapiens) (UniProt Q15375); conditions: at 1 µM
[4] = biological target: Ephrin type-A receptor 7 (Homo sapiens) (UniProt Q15375); conditions: at 10 µM
[5] = biological target: T1, Ephrin type-A receptor 8 (Homo sapiens) (UniProt P29322); conditions: at 10 µM
T1 sequence (whole entry): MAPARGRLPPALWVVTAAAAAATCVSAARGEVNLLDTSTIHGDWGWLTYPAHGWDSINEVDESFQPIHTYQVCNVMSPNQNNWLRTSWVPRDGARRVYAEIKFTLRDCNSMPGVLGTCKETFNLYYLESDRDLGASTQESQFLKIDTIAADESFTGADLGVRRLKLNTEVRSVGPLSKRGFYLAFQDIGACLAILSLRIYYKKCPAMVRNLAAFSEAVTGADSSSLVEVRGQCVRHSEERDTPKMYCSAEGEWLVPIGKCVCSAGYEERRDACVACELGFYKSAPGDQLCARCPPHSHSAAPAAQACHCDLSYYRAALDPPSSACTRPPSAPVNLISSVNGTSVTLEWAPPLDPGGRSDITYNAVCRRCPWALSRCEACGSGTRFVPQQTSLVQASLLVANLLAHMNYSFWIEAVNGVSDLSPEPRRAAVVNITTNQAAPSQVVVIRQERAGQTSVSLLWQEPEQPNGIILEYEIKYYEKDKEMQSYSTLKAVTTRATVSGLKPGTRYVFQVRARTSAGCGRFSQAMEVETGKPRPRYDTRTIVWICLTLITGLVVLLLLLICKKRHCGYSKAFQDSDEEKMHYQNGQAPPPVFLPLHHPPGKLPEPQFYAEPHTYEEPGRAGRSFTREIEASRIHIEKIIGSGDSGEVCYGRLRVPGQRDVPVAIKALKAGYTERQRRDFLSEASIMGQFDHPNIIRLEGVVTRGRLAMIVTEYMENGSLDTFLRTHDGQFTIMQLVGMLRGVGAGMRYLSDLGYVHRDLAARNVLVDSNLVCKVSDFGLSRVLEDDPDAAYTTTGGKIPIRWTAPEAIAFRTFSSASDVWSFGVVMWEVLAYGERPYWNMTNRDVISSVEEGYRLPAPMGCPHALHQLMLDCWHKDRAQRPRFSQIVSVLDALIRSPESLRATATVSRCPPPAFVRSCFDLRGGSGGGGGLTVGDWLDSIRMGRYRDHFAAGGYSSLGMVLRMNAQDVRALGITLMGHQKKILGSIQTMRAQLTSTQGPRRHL

[6] = biological target: T2, Ephrin type-B receptor 1 (Homo sapiens) (UniProt P54762); conditions: at 10 µM
T2 sequence (whole entry): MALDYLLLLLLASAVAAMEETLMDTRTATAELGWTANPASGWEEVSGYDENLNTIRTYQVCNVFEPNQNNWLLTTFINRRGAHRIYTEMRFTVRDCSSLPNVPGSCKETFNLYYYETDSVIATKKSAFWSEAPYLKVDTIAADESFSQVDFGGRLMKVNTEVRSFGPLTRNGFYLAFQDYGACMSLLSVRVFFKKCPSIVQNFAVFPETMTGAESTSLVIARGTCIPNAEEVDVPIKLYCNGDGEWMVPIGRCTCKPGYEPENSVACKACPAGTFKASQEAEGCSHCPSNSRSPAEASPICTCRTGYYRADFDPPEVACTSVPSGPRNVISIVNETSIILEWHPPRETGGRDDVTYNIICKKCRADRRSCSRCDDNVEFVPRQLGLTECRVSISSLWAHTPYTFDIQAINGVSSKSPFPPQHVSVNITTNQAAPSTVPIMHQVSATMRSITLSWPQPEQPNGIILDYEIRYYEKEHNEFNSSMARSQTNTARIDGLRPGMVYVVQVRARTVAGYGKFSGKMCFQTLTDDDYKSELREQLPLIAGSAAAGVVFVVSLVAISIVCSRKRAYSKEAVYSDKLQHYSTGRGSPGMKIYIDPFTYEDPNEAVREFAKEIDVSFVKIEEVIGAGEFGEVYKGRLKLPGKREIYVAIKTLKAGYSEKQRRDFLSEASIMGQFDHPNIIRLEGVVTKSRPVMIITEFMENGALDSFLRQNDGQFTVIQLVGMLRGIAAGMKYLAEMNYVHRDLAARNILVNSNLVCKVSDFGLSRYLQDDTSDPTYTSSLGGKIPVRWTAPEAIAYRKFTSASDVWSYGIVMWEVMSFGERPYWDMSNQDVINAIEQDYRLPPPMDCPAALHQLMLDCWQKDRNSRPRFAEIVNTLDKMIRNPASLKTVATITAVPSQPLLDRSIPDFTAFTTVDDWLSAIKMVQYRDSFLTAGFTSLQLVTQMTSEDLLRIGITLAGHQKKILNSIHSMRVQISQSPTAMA

[7] = biological target: T3, Ephrin type-B receptor 2 (Homo sapiens) (UniProt P29323); conditions: at 10 µM
T3 sequence (whole entry): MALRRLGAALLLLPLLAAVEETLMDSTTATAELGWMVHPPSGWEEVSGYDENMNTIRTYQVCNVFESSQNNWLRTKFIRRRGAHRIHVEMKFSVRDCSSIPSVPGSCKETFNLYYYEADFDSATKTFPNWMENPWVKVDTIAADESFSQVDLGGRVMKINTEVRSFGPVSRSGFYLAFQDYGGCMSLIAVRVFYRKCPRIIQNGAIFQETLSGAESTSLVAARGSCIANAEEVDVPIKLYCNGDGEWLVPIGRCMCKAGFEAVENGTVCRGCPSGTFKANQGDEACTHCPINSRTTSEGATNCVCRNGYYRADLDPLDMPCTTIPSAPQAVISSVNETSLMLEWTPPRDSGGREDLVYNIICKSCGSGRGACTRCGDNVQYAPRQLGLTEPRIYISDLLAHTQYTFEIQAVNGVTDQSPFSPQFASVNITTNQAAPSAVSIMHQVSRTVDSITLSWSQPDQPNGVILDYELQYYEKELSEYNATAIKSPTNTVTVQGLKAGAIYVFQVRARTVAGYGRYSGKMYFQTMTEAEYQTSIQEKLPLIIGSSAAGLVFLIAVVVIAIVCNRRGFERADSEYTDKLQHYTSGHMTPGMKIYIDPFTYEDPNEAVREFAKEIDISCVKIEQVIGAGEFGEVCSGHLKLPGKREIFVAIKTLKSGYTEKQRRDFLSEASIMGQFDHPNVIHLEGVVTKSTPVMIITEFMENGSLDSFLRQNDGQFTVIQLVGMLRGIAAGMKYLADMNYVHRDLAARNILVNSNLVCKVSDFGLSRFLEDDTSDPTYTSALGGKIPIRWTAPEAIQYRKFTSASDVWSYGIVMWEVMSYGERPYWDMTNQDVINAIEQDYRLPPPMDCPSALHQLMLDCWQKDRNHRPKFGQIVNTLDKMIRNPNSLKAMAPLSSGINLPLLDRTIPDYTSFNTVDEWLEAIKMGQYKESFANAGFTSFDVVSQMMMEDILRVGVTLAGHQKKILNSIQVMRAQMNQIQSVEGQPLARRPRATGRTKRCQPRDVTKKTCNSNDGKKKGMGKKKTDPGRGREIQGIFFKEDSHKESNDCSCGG

[8] = biological target: T4, Ephrin type-B receptor 3 (Homo sapiens) (UniProt P54753); conditions: at 10 µM
T4 sequence (whole entry): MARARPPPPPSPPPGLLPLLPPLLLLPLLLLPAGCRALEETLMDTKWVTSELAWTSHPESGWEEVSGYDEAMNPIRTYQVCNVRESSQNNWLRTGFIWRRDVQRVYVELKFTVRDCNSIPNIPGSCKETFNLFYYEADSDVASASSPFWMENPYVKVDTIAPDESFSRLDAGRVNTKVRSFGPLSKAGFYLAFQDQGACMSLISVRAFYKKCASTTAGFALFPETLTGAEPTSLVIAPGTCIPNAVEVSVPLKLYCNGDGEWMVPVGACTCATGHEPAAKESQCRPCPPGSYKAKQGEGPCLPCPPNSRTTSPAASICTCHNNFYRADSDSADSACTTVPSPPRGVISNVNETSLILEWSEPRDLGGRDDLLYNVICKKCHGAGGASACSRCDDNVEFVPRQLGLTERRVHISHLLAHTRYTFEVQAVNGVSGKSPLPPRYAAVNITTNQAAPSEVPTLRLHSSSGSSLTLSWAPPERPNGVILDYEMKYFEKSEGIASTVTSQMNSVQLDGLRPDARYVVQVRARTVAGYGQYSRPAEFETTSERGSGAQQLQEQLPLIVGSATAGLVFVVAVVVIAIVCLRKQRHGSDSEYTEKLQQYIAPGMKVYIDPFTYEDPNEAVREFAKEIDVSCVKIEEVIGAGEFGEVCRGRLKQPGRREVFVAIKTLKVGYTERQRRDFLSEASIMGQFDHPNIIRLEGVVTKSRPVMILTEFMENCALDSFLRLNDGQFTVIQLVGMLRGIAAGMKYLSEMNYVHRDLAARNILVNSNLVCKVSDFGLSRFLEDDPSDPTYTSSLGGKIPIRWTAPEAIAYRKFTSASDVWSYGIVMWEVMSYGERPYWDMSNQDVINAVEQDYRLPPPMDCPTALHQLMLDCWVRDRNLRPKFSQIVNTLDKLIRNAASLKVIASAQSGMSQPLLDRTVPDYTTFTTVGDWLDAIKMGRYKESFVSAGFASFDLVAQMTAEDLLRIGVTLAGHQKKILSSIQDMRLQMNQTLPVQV

[9] = biological target: T5, Ephrin type-B receptor 4 (Homo sapiens) (UniProt P54760); conditions: at 1 µM
T5 sequence (whole entry): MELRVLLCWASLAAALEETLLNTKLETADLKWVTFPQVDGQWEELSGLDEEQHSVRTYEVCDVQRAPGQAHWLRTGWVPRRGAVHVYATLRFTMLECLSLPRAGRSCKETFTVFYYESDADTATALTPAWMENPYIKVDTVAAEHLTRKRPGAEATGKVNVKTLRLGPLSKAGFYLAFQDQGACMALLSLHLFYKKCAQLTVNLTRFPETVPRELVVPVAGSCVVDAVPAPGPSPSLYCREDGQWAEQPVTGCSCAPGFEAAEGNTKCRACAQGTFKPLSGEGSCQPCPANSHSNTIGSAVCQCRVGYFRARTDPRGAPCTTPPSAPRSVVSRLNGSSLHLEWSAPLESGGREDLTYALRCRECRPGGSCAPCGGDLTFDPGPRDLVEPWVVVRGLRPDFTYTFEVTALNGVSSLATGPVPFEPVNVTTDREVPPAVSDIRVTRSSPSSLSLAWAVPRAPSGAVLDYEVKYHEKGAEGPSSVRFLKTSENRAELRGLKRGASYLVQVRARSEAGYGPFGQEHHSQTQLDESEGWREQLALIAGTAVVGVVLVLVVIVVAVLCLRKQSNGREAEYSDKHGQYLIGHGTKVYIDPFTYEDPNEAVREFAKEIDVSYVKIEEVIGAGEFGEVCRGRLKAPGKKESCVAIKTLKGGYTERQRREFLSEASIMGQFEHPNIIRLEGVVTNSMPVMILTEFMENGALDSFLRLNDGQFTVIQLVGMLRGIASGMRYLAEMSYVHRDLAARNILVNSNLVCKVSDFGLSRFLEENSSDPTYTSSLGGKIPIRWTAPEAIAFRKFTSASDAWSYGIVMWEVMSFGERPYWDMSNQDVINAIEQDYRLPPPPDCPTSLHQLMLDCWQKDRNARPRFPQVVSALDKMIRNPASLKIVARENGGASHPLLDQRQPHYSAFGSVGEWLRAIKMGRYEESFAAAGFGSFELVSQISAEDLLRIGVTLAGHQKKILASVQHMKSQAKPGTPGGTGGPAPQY

[10] = biological target: T5, Ephrin type-B receptor 4 (Homo sapiens); conditions: at 10 µM
[11] = biological target: Receptor tyrosine-protein kinase erbB-4 (Homo sapiens) (UniProt Q15303); conditions: at 1 µM
[12] = biological target: Receptor tyrosine-protein kinase erbB-4 (Homo sapiens) (UniProt Q15303); conditions: at 10 µM
[13] = biological target: Focal adhesion kinase 1 (Homo sapiens) (UniProt Q05397); conditions: at 1 µM
[14] = biological target: Ephrin type-A receptor 4 (Homo sapiens) (UniProt P54764); conditions: at 1 µM
[15] = biological target: Ephrin type-A receptor 4 (Homo sapiens) (UniProt P54764); conditions: at 10 µM
[16] = biological target: T2, Ephrin type-B receptor 1 (Homo sapiens); conditions: at 1 µM
[17] = biological target: T3, Ephrin type-B receptor 2 (Homo sapiens); conditions: at 1 µM
[18] = biological target: T4, Ephrin type-B receptor 3 (Homo sapiens); conditions: at 1 µM
[19] = biological target: T1, Ephrin type-A receptor 8 (Homo sapiens); conditions: at 1 µM

Chain of Ephrin type-A receptor 7 (Homo sapiens) (Q15375 28-998 limits assumed): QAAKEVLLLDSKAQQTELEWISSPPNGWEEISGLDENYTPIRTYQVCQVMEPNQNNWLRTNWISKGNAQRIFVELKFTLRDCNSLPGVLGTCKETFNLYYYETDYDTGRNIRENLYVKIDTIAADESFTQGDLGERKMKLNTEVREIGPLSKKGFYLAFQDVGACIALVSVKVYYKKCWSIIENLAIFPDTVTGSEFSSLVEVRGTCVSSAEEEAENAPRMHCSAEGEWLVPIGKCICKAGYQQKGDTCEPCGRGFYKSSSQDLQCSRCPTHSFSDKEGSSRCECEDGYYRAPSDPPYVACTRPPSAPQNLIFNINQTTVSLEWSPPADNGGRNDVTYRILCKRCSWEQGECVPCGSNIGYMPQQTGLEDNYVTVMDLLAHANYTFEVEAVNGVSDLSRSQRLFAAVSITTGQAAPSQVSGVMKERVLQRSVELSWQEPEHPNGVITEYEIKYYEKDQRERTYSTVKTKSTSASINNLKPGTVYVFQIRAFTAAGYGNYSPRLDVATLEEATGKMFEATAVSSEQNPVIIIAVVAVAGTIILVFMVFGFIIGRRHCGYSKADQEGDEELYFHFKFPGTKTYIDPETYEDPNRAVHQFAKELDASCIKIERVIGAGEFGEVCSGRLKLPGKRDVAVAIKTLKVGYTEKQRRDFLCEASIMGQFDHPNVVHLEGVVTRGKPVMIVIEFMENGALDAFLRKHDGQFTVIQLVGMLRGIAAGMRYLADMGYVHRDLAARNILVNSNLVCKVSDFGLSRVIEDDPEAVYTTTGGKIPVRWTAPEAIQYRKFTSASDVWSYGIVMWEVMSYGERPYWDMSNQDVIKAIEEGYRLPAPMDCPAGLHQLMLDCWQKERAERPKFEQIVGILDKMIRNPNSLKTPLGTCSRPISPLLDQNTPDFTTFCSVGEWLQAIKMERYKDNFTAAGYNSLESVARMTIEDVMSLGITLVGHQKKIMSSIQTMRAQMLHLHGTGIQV
Chain of Ephrin type-A receptor 5 (Homo sapiens) (P54756 whole entry): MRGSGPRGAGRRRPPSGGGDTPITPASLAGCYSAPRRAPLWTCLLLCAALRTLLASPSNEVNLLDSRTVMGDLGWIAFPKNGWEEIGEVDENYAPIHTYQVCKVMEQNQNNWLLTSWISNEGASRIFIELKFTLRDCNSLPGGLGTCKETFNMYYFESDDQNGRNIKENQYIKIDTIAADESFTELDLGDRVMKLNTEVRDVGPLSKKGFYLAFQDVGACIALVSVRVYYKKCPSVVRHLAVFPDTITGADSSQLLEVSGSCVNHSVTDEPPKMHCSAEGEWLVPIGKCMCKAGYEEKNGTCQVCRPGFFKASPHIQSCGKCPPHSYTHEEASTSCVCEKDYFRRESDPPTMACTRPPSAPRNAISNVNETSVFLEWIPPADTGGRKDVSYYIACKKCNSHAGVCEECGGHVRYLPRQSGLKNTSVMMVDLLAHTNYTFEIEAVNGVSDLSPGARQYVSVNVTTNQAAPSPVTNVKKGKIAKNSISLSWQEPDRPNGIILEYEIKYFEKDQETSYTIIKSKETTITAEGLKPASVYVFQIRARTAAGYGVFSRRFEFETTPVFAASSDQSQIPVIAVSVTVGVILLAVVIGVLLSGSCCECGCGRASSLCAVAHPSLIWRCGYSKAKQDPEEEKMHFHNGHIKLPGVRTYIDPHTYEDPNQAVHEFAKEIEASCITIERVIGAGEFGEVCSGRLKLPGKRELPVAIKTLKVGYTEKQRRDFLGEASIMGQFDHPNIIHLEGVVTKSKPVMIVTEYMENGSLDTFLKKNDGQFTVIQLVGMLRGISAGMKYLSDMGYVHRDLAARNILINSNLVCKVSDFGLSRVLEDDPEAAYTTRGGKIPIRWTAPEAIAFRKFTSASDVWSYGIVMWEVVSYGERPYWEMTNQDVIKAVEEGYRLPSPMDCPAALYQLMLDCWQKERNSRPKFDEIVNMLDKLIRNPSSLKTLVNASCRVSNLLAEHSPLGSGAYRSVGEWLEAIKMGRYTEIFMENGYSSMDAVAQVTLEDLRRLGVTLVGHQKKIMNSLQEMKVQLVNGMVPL
Chain of Receptor tyrosine-protein kinase erbB-4 (Homo sapiens) (Q15303 whole entry): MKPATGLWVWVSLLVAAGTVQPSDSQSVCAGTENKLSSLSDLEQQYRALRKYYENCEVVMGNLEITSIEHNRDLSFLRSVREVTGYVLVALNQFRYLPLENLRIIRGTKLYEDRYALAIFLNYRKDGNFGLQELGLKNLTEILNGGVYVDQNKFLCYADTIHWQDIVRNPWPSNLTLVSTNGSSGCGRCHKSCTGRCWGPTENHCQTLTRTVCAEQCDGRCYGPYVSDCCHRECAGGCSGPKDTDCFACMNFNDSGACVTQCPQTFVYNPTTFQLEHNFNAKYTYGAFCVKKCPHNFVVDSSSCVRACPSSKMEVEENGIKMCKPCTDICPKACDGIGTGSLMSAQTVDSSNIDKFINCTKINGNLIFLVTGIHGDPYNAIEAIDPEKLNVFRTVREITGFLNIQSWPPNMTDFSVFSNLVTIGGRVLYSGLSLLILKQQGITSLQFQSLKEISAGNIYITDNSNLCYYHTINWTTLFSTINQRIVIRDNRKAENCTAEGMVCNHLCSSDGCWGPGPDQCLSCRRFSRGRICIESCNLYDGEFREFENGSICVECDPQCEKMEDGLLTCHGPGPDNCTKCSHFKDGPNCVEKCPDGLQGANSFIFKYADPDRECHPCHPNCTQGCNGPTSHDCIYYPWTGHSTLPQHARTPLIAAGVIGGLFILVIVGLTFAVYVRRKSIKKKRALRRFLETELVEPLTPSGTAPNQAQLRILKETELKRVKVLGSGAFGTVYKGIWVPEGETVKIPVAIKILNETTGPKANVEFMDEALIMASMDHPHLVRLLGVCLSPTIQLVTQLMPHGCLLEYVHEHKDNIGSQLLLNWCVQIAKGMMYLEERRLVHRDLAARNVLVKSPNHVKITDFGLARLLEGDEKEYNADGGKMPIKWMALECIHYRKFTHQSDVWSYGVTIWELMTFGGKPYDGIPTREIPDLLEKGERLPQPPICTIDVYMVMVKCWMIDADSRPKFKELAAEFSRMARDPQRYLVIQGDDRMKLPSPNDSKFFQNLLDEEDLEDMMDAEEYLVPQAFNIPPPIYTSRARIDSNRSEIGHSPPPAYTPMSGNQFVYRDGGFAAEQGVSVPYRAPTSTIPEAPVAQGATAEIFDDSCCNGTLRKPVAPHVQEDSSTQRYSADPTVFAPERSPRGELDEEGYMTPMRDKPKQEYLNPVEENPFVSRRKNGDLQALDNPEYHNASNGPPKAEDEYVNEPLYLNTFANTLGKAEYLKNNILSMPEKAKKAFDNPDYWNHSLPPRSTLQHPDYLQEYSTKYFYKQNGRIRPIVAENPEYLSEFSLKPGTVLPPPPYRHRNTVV
Chain of Ephrin type-A receptor 4 (Homo sapiens) (P54764 whole entry): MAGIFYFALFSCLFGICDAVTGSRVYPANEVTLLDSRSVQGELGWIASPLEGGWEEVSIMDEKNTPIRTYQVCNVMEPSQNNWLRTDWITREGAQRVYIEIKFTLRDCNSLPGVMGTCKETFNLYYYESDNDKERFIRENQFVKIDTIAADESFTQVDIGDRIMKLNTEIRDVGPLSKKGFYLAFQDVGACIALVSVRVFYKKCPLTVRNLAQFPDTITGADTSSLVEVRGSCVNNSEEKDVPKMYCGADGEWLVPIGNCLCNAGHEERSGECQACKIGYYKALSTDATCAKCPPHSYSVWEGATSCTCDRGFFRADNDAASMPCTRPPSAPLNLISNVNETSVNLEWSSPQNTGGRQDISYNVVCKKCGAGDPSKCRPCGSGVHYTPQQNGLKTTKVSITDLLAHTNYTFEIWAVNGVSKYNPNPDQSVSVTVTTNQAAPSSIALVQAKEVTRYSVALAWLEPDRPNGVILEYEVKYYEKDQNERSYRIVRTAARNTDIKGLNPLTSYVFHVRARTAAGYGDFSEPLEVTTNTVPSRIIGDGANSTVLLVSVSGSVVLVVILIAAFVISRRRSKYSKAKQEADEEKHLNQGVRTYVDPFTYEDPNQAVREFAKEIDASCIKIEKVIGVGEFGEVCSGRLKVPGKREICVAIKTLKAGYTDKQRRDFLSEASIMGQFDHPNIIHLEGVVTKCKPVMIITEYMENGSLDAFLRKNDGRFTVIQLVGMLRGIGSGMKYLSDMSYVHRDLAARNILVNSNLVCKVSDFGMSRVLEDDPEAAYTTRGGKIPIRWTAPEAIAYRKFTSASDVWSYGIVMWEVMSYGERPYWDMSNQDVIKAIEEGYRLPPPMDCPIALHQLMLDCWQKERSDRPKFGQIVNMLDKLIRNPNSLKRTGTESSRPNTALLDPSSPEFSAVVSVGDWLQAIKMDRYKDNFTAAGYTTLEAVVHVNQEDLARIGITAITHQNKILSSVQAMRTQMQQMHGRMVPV

O=C(c1cc2cc(O)ccc2[nH]1)c1cc2cc(O)ccc2[nH]1
residual activity [1]: 78%
residual activity [2]: 32%
residual activity [3]: 83%
residual activity [4]: 66%
residual activity [5]: 73%
residual activity [6]: 28%
residual activity [7]: 24%
residual activity [8]: 126%
residual activity [9]: 72%
residual activity [10]: 13%
residual activity [11]: 73%
residual activity [12]: 63%
residual activity [13]: 112%

COc1ccc(CNC(=O)Nc2ncc([N+](=O)[O-])s2)cc1
residual activity [14]: 100%
residual activity [15]: 102%
residual activity [1]: 114%
residual activity [2]: 102%
residual activity [4]: 80%
residual activity [16]: 111%
residual activity [6]: 80%
residual activity [17]: 105%
residual activity [7]: 117%
residual activity [18]: 117% (inactive)
residual activity [8]: 105%
residual activity [10]: 78%
residual activity [11]: 43%
residual activity [12]: 33%

N#C/C(=C\c1ccc(O)c(O)c1)C(=O)NCc1ccccc1
residual activity [1]: 101%
residual activity [3]: 104%
residual activity [4]: 85%
residual activity [8]: 133%
residual activity [9]: 129%
residual activity [10]: 102%
residual activity [13]: 127%

N#Cc1c(NC(=O)c2cccc3ccccc23)sc2c1CCCC2
residual activity [6]: 95%
residual activity [9]: 90%
residual activity [12]: 94%

O=S(=O)(NCCNC/C=C/c1ccc(Br)cc1)c1cccc2cnccc12
residual activity [1]: 117%
residual activity [12]: 74%

N#C/C(=C1/Nc2ccccc2S1)c1ccnc(NCCc2cccnc2)n1
residual activity [14]: 123%
residual activity [4]: 77%
residual activity [19]: 98%
residual activity [5]: 83%
residual activity [6]: 55%
residual activity [18]: 141% (inactive)
residual activity [8]: 74%
residual activity [9]: 72%
residual activity [10]: 73%
residual activity [11]: 88%
residual activity [12]: 61%
residual activity [13]: 100%

— ChEMBL document CHEMBL2218924, “A broad activity screen in support of a chemogenomic map for kinase signalling research and drug discovery” (Biochem J, 2013)
